From PubChem
Compounds with a hit are over-represented: about 21% of the library has one in this group of screens.
ClpP mod = qHTS Assay for Activators of ClpP; ATP-dependent Clp protease proteolytic subunit (Bacillus subtilis (strain 168)), P80244; purified B. subtilis ClpP, FRET peptide cleavage, 20 min; Potency, µM (titrated, usually from 57.5 µM), for inactives: at the highest dose activity change, negative = active; actives 1.9% (n = 340,000); active = well fitted falling curve with a large enough effect; inconclusive = small, poorly fitted or top-dose-only effect; inactive = no such curve, though single readings can be large or run the other way; also: potency is read from the fitted curve at half-maximal effect; the source files actives as falling curves though it sought activators and does not explain the sign; nearly all actives have a fitted effect of over 65% in size
Target sequence (P80244 whole entry, looked up): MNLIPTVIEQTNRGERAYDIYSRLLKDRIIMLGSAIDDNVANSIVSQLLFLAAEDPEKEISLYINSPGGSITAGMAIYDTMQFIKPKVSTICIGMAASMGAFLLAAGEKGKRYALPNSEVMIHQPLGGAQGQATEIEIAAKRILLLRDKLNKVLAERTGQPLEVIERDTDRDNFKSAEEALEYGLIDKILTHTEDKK
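Purified B. subtilis ClpP, 10 microg/mL final in Tris/HCl pH8 with KCl, BSA, glycerol and Tween-20, cleaved an Abz/nitrotyrosine-quenched decapeptide. Fluorescence (ex 320, em 430) was read at 0 and 20 min at room temperature. Delta was normalized to 5.8 microM ADEP and DMSO/no-enzyme controls.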
IL-1B inflam inh = inflammasome signaling inhibition, IL-1 beta readout; actives 4.7% (n = 360,000); THP-1 LPS/ATP IL-1B secretion, AlphaLISA, 16 h; hits give low values; activity change, % at 57.5 µM; in the data active = activity change below about -50%; inconclusive = mostly about -30% to -49%; also: % is scaled to controls: 0 for no effect and ±100 for the full control effect
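THP-1 cells pretreated 1 hr with compounds (up to 57.5 uM final), then stimulated with LPS (250 ng/mL final) plus ATP (1.25 mM final); secreted IL-1B measured by AlphaLISA after 16 hr, decreased signal indicating inhibition.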
D3 antag = blocks the human D3 dopamine receptor; D3R cells, DiscoveRx beta-arrestin luminescence, antagonist mode; hits give low values; P35462; max response, negative = inhibition, %; AID 652054; actives 2.5% (n = 360,000); in the data active = max response below about -50%; inconclusive = no clear call, values can overlap the other calls; also: % is scaled to controls: 0 for no effect and ±100 for the full control effect
Target sequence (P35462 whole entry, looked up): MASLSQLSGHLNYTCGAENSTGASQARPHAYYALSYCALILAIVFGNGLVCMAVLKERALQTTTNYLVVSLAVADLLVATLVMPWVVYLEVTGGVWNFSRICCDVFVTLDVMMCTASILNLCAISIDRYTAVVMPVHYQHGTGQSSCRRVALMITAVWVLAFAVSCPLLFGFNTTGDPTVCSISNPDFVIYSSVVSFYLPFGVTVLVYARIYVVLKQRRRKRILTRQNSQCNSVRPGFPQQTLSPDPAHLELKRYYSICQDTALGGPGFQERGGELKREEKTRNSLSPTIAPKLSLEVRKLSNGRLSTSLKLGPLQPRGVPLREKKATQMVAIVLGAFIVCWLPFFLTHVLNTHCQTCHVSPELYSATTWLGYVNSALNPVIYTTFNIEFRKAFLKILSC
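Cells plated overnight at 1500 cells/well, then exposed to library compounds with dopamine controls for 90 minutes at 37 degrees C. DiscoveRx reagent added for 30–60 minutes at room temperature; luminescence read, quantitative HTS format.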
D3 ag = D3 dopamine receptor (human) agonism; P35462; D3R DiscoveRx beta-arrestin cells, luminescence, 90 min; max activation, %; actives 0.58% (n = 410,000); AID 652048; in the data active = max activation above about 30%; also: 0% is about no effect
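Agonist-mode cell screen: cells plated at 1500/well and incubated overnight at 37 °C, then exposed to library compounds for 90 min at 37 °C. Detection reagent was added for 30–60 min at room temperature, and luminescence was read.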
TDP1 cell noCPT = qHTS for Inhibitors of human tyrosyl-DNA phosphodiesterase 1 (TDP1): qHTS in cells in absence of CPT; actives 15% (n = 420,000); DT40 Tdp1-/- hTDP1 cells, no CPT, ATP luminescence, 48 h; Potency, µM (titrated, usually from 46.2 µM), without a hit: at the top dose activity change, negative = growth inhibition, hits mostly inhibitors; also: potency is read from the fitted curve at half-maximal effect; % is scaled to controls: 0 for no effect and ±100 for the full control effect; nearly all actives have a fitted effect of over 55% in size
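DT40 Tdp1-/-;hTDP1 cells, no CPT (DMSO vehicle only), 400 cells/well; compounds pin-transferred; ≥48 hr, 37 °C; CellTiter-Glo 30 min RT dark, luminescence read.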
DT40 TDP1 CPT = DT40-hTDP1 cell growth loss with CPT. chicken DT40 Tdp1-/-;hTDP1 cells + 20 nM CPT, ATP luminescence, 48 h. Potency, µM (series often up to 46.2 µM), inactives show at the top dose activity change, negative = growth inhibition, actives largely listed as inhibitors. actives 12% (n = 420,000); also: potency is read from the fitted curve at half-maximal effect; % is scaled to controls: 0 for no effect and ±100 for the full control effect; nearly all actives have a fitted effect of over 55% in size
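Chicken DT40 Tdp1-/- cells stably complemented with human TDP1 were seeded at 400 cells/well in medium containing 20 nM camptothecin, exposed to pin-transferred compounds, and grown at 37 °C for at least 48 hr. Viability was read as ATP luminescence.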
* = called active by the depositor; ? = inconclusive; · = not tested or not shown; [ ] = remark or other dose. Unless noted, calls follow the shape of the dose curve; as a rule, active = well fitted inhibition curve with a large enough effect; inconclusive = small, poorly fitted or top-dose-only effect; inactive = flat fitted curve, though single readings scatter.

SMILES	ClpP mod	IL-1B inflam inh	D3 antag	D3 ag	TDP1 cell noCPT	DT40 TDP1 CPT
CCOC1=C2[C@H](c3ccccc3)N(S(=O)(=O)c3ccc(C)cc3)C(C(C)(C)C)[C@H]2C(C#N)(C#N)C(C#N)(C#N)C1 (stereo partly drawn)	-0.9%	-64.4*	9.6	6.1	2.06µM*	2.06µM*
O=C(CSCc1ccc(Cl)cc1)Nc1cc([N+](=O)[O-])ccc1O	·	?	0.0	-9.0	18.4µM*	?
COCCC(=O)N1CCC(Oc2ccc(C(=O)NCCCC3CCCC3)cc2)CC1	31.6µM*	8.7	7.8	3.8	20.6µM*	20.6µM*
CCc1ccccc1S(=O)(=O)Cc1ccc(C(=O)NC2CCCC2)o1	-0.6%	-26.4	48.5	2.0	7.9%	-20.6%
O=C(c1ccc2ccccc2c1)N1CCN(S(=O)(=O)/C=C/c2ccccc2)CC1	·	-25.9	-2.5	16.4	25.9µM*	16.4µM*
COc1cccc(C(=O)/C(C#N)=N/Nc2cccc(-c3ccnc(C)n3)c2)c1	1.3%	0.0	25.1	0.0	20.6µM*	?
CCc1c(C)sc(NC(=O)CSc2nc3c(c(C(F)(F)F)n2)CCc2ccccc2-3)c1C#N	-0.9%	19.8	8.9	-7.1	?	20.6µM*
Cc1cccc(N2CCN(c3ncnc4c3nc3n4CCCCC3)CC2)c1C	-2.3%	·	·	6.6	?	25.9µM*
Cc1cc(=S)nc(-c2ccccn2)[nH]1	-4.9%	-0.1	-6.7	6.1	4.61µM*	3.26µM*
CC(C)OC(=O)N(C)C[C@@H]1OCc2cnnn2CCCC(=O)N([C@H](C)CO)C[C@H]1C	-1.3%	18.8	20.7	4.9	-1.3%	3.4%
CCC(Sc1nc(C)cc(C)n1)C(=O)O (stereo not drawn)	0.4%	13.5	10.4	7.0	8.6%	2.8%
O=S(=O)(c1ccc2c(c1)OCCO2)N1CCC(c2nc3ccccc3[nH]2)CC1	0.1%	-4.7	4.4	2.8	?	?
COc1ccc(CNC(=O)Cn2c(=O)ccc3cc(S(=O)(=O)N4CCCC4)ccc32)cc1	-7.1%	·	·	3.3	-24.4%	-11.4%
O=C(COc1cccc2ccccc12)N1CCN(c2ccccc2)CC1	-6.1%	-9.8	11.1	-2.0	?	?
C=C[C@]1(C)Cc2occ(C)c2C[C@H]1C(=C)C(=O)O	·	·	·	·	-3.8%[9.04 µM]	-3.8%[9.04 µM]
CC(=O)Nc1ccc(N2CCN(Cc3ccccc3)CC2)cc1	0.4%	-9.0	-3.0	-13.8	1.9%	7.0%
Clc1ccc(-c2nc3ccc(Cl)cn3c2Cc2ccccc2)cc1	?	24.5	1.0	-3.3	?	?
Cc1ccnc(Nc2nc(-c3ccc(F)cc3)cs2)c1	-0.8%	-92.7*	0.0	3.0	?	?
CCOC(=O)c1sc(NC(=O)C(CC)OC(=O)C(CC(C)C)NC(=O)c2ccccc2)nc1C (stereo not drawn)	-2.8%	-21.5	7.7	-8.6	-11.5%	-10.5%
Cc1[nH]c2ccccc2c1C(=O)COC(=O)c1ccccc1SCC(=O)N1CCCC1	0.0%	·	·	·	11.2µM*	?
O=C(c1ccccc1)N1CCN(Cc2ccc3c(c2)OCO3)CC1	·	-6.9	-78.4*	-25.0	-8.9%	-19.2%
COc1ccccc1-c1noc2c1C(=O)N(Cc1cn(-c3ccc(Cl)cc3)nn1)CC2	0.2%	0.0	9.6	-11.3	23.1µM*	?
Cc1ccc(-n2nc(C)c3c(C(F)(F)F)cc(-c4cccnc4)nc32)cc1Cl	-5.1%	·	·	10.3	1.1%	0.3%
Cc1ccccc1-n1ncc(C(C)NC(=O)c2ccco2)c1C (stereo not drawn)	·	19.9	3.5	1.3	-29.9%	-27.0%
NC(=O)c1ccc(CSc2nc3ccccc3s2)cc1	-4.6%	19.8	17.4	7.1	21.4%	0.1%
SMILES	ClpP mod	IL-1B inflam inh	D3 antag	D3 ag	TDP1 cell noCPT	DT40 TDP1 CPT
OCCNc1ncnc2c1ncn2[C@H]1CN(C2CCCC2)C[C@@H](CO)O1	2.1%	22.2	0.0	-8.2	1.2%	-1.2%
CCOC(=O)C(=C1Nc2ccccc2N1)n1c(-c2ccco2)nc2ccccc21	-21.0%	3.3	-54.2*	-10.4	?	7.31µM*
CCN1CCc2c(sc(NC(=O)COc3ccccc3)c2C(=O)OC)C1	2.4%	?	34.4	-0.4	?	?
CNC(=S)N(Cc1ccc(OC)cc1)Cc1cc2cc(C)ccc2[nH]c1=O	·	7.8	6.7	-1.8	-2.6%	6.1%
O=C(NCC(=O)N(c1cccc(F)c1)C(C(=O)NC1CCCC1)c1ccncc1)c1cccs1 (stereo not drawn)	0.5%	8.8	3.0	15.9	0.8%	-2.6%
CCN(CC(=O)Nc1c(F)cccc1F)C(=O)c1ccc(C(F)(F)F)cc1	-0.2%	-2.6	6.0	2.8	-1.1%	9.9%
Cc1cc(C)c(OCCCNCc2ccccc2)c(Br)c1	0.4%	-71.9*	-27.8	-15.9	23.1µM*	18.4µM*
COc1ccccc1-c1cc(C(=O)Nc2cc(C)nn2-c2ccccc2)no1	14.9%	32.8	16.5	2.0	25.9µM*	18.4µM*
CCOc1ccc(CCN2C(=S)N([C@@H](CC(C)C)CN3CCCC3CN3C(=S)NC[C@@H]3Cc3ccc(O)cc3)C[C@@H]2CC(C)C)cc1 (stereo partly drawn)	-1.3%	?	-29.6	-24.6	16.4µM*	?
N#Cc1cc2c(OCC(O)CN3CCN(C(c4ccccc4)c4ccccc4)CC3)cccc2[nH]1 (stereo not drawn)	·	·	·	·	5.62µM*	8.9µM*
CCOc1ccc(CCNC(=O)COC(=O)c2ccncc2)cc1OCC	-3.6%	-1.6	-16.5	-2.4	2.4%	-11.1%
COC(=O)c1ccc(Cn2c(O)c(N=NC(N)=S)c3ccccc32)o1	0.3%	?	-12.3	-5.2	?	?
CN(C)c1cccc(NC(=O)C2Cc3c(-c4ccccc4Oc4ccccc4)ccnc3O2)c1 (stereo not drawn)	-24.9%	-27.2	-5.2	2.5	?	?
CCOc1ccc(-c2csc(-c3nc(-c4ccc(Br)s4)cs3)n2)cc1	1.4%	·	·	-2.4	0.4%	12.6%
CCOC(=O)c1c(-c2cc(OC)c(OC)c(OC)c2)csc1NC(=O)c1ccccc1	?	-12.8	54.0	21.4	18.4µM*	?
c1ccc(CNc2c(C3CCNCC3)nc3scc(-c4ccccc4)n23)cc1	-6.0%	-22.4	-25.9	-2.6	-16.1%	?
